Data taken from paper PMC7862700, “An all-to-all approach to the identification of sequence-specific readers for epigenetic DNA modifications on cytosine”.

Tests used:
Test in all cases: DAPPL (digital affinity profiling via proximity ligation, sequencing); 10 mM Tris-HCl pH 7.5, 50 mM NaCl, 1 mM DTT, 4% glycerol, room temperature, 30 min; GST-TFs on glutathione beads, 16-mer random dsDNA library, 0.1% formaldehyde crosslink after washing; high values mean tight binding
Conditions in all cases: protein: recombinant; tags: N-terminal GST; dsDNA, one strand shown
FLI1 = biological target: T1, FLI1 (Homo sapiens, UniProt Q01543 1-452)
T1 sequence: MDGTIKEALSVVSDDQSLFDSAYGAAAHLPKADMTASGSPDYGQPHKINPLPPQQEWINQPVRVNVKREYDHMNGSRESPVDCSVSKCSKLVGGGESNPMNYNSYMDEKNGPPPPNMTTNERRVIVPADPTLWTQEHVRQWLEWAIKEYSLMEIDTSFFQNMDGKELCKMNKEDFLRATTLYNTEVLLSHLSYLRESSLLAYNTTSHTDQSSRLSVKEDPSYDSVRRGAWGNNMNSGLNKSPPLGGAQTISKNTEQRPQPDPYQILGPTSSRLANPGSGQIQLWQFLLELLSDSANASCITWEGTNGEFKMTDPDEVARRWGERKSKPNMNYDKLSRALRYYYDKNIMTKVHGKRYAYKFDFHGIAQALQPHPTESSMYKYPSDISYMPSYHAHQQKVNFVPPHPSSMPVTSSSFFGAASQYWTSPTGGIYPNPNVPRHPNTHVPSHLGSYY
Outline: (§1)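 Each value of binding signal is a hexamer's read frequency for a factor divided by the same hexamer's frequency in the tag-only sample. Barcoded, bead-captured GST fusions of human transcription factors made in yeast were pooled with that sample and incubated with 200 nmole of a random double-stranded 16-mer DNA library in Tris/NaCl/DTT/glycerol buffer at room temperature for 30 min. Washing, 0.1% formaldehyde crosslinking, proximity ligation, PCR and Illumina NextSeq500 sequencing followed.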

ELK1 = biological target: T2, ELK1 (Homo sapiens, UniProt P19419 1-428)
T2 sequence: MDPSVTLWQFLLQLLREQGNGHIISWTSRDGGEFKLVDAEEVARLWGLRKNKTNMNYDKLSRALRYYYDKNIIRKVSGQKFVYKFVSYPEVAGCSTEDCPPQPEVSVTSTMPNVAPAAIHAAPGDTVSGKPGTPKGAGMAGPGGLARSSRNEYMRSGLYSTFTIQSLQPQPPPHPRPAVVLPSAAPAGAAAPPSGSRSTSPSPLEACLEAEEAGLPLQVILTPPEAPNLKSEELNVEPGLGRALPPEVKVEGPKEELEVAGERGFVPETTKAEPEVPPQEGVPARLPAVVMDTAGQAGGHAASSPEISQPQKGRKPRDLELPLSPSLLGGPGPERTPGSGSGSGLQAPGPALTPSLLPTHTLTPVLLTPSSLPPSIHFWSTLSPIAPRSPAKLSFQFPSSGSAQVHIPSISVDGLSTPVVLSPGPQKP
Outline: as §1

GABPA = biological target: T3, GABPA (Homo sapiens, UniProt Q06546 1-454)
T3 sequence: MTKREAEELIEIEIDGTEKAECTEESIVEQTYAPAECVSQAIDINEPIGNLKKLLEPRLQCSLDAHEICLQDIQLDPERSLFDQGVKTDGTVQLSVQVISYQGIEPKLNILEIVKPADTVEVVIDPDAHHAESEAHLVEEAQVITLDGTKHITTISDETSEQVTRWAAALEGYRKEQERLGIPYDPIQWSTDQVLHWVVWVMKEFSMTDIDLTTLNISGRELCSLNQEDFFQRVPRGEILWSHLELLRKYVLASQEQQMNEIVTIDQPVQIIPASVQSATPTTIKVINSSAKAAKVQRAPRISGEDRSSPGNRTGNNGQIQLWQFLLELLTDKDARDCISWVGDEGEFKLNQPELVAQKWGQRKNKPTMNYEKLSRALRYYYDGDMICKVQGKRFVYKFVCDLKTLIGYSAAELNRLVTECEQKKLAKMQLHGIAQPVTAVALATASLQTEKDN
Outline: as §1

ERG = biological target: T4, ERG (Homo sapiens, UniProt P11308 1-479)
T4 sequence: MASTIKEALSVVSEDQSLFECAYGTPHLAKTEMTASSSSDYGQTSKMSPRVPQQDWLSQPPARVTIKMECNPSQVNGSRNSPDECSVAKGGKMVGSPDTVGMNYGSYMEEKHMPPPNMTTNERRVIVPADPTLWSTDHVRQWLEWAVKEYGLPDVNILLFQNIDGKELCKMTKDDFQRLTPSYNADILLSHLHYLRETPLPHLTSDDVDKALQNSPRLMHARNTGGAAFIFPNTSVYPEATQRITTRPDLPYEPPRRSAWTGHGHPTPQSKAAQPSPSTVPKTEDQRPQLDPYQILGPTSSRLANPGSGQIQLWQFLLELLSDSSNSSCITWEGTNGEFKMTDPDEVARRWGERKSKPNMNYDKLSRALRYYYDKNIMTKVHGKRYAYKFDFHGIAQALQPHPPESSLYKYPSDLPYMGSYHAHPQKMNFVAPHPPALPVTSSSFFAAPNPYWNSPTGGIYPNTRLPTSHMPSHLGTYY
Outline: as §1

ELF1 = ELF1 (Homo sapiens, UniProt P32519 1-619)
Sequence of ELF1 (P32519 whole entry): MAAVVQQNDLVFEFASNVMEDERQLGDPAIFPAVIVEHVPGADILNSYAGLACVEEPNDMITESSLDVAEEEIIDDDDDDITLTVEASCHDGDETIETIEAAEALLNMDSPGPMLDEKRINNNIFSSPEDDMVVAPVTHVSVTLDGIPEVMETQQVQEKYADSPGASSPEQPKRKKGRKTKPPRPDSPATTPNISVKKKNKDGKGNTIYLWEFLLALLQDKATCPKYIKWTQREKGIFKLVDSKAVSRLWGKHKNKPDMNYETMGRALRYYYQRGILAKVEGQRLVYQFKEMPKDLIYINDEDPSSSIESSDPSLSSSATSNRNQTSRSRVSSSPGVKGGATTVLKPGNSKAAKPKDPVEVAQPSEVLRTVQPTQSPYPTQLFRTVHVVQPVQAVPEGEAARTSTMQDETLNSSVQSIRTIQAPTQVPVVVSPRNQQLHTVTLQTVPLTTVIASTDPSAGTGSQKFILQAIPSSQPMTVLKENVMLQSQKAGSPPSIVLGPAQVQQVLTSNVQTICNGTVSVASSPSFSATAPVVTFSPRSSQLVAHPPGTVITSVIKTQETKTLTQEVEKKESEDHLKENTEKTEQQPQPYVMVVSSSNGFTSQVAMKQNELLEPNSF
Outline: as §1

EHF = biological target: T5, EHF (Homo sapiens, UniProt Q9NZC4 1-300)
T5 sequence: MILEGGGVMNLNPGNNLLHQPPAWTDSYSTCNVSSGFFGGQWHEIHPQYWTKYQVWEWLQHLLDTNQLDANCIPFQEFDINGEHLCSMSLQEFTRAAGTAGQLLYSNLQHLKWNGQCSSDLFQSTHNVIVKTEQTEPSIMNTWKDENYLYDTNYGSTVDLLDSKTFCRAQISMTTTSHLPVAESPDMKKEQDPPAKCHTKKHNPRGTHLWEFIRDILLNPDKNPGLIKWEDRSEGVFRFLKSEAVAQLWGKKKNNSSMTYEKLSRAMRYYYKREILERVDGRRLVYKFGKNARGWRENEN
Outline: as §1

SPI1 = SPI1 (Homo sapiens, UniProt P17947 1-270)
Outline: as §1

SPIB = SPIB (Homo sapiens, UniProt Q01892 1-262)
Sequence of SPIB (Q01892 whole entry): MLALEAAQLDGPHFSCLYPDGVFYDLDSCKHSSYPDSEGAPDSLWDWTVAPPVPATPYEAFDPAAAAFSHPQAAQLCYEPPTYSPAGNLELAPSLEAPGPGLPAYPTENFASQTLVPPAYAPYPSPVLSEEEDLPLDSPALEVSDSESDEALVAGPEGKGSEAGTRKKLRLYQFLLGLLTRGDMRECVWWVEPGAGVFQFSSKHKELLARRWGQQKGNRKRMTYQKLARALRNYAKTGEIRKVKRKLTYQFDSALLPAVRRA
Outline: as §1

ELK3 = biological target: T6, ELK3 (Homo sapiens, UniProt P41970 1-407)
T6 sequence: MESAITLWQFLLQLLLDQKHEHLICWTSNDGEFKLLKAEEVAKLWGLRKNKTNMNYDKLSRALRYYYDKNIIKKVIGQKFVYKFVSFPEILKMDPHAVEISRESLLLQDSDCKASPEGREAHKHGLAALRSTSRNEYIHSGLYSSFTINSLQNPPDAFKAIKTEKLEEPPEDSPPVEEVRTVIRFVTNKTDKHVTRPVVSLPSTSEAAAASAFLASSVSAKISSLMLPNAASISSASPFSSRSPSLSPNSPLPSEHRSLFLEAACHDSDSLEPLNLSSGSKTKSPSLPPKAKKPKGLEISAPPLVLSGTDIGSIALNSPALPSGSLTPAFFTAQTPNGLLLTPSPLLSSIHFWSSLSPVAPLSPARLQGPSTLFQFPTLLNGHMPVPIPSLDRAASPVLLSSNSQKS
Outline: as §1

FEV = biological target: T7, FEV (Homo sapiens, UniProt Q99581 1-238)
T7 sequence: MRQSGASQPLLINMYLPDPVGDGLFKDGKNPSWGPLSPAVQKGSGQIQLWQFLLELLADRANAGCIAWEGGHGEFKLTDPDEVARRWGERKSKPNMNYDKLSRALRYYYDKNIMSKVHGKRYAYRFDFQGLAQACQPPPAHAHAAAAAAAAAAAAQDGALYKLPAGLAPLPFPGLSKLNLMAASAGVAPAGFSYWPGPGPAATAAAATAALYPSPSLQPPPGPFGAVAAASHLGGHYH
Outline: as §1

ETV5 = ETV5 (Homo sapiens, UniProt P41161 1-510)
Sequence of ETV5 (P41161 whole entry): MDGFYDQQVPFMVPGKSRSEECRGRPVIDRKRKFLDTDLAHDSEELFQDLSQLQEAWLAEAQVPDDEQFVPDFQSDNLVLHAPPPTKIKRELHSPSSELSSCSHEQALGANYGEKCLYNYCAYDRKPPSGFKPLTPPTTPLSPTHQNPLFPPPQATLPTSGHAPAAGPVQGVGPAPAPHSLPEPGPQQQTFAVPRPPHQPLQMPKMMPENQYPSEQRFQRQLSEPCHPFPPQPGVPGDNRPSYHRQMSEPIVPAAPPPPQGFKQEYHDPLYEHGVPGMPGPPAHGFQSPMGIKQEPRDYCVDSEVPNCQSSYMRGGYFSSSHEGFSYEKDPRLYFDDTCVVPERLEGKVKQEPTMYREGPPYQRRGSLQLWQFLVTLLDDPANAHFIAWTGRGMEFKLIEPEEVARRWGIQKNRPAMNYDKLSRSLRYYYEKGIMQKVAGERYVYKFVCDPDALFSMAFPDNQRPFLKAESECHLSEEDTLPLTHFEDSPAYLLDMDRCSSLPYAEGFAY
Outline: as §1

SPIC = biological target: T8, SPIC (Homo sapiens, UniProt Q8N5J4 1-248)
T8 sequence: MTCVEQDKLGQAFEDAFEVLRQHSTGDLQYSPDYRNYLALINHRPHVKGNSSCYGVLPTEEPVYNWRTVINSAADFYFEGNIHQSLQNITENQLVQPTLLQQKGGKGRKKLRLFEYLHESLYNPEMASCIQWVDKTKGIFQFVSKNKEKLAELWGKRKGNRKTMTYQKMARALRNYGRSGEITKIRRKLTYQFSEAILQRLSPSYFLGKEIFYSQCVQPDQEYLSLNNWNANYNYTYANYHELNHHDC
Outline: as §1

ELF4 = ELF4 (Homo sapiens, UniProt Q99607 1-663)
Sequence of ELF4 (Q99607 whole entry): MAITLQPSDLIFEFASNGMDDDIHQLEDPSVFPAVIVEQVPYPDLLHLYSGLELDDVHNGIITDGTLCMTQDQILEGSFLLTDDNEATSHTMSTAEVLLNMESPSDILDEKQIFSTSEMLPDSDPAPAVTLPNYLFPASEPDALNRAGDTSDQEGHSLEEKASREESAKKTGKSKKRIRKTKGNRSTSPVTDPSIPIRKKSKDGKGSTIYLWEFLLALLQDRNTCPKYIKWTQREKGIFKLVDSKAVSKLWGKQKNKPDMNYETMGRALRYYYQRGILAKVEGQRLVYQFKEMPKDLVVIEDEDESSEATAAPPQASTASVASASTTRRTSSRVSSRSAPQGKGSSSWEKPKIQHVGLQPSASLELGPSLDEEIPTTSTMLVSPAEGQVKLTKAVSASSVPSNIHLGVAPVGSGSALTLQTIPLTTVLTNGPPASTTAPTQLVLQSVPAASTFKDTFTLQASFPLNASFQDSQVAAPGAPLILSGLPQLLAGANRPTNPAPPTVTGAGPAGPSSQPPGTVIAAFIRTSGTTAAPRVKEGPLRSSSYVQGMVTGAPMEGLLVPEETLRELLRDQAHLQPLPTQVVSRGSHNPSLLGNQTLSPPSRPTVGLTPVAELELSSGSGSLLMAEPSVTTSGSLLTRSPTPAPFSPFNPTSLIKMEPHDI
Outline: as §1

ELK4 = biological target: T9, ELK4 (Homo sapiens, UniProt P28324-2 1-405)
T9 sequence: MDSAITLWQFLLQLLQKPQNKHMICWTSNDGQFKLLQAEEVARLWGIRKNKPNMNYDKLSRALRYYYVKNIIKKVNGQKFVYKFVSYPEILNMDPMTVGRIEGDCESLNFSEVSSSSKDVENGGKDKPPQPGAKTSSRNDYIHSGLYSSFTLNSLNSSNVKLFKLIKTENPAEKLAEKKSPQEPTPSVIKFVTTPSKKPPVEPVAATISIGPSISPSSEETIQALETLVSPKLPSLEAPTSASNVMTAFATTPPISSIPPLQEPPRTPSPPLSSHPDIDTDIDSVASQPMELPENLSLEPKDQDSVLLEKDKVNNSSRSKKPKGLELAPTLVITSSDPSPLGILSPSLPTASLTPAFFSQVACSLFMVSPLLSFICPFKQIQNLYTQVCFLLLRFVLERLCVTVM
Outline: as §1

ETV2 = biological target: T10, ETV2 (Homo sapiens, UniProt O00321 1-342)
T10 sequence: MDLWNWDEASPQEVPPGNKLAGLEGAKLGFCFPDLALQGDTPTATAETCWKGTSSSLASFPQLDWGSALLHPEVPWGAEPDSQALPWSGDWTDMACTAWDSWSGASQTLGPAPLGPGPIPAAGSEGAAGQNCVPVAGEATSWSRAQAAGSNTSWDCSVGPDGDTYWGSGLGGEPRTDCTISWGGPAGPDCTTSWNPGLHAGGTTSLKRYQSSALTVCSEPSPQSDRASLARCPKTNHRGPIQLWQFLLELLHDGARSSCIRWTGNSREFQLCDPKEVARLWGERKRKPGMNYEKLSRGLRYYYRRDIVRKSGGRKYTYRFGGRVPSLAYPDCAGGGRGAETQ
Outline: as §1

ELF3 = biological target: T11, ELF3 (Homo sapiens, UniProt P78545 1-371)
T11 sequence: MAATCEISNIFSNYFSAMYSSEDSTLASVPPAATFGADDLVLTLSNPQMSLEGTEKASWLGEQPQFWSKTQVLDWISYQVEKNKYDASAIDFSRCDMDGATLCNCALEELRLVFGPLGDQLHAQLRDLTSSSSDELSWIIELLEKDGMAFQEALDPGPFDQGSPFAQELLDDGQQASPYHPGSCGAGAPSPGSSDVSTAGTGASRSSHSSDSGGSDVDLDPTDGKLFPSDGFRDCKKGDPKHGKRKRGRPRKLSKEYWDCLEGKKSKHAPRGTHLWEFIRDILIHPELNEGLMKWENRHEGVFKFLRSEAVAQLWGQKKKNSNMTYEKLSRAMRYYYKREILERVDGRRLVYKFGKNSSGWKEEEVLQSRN
Outline: as §1

ETV1 = ETV1 (Homo sapiens, UniProt P50549 1-477)
Sequence of ETV1 (P50549 whole entry): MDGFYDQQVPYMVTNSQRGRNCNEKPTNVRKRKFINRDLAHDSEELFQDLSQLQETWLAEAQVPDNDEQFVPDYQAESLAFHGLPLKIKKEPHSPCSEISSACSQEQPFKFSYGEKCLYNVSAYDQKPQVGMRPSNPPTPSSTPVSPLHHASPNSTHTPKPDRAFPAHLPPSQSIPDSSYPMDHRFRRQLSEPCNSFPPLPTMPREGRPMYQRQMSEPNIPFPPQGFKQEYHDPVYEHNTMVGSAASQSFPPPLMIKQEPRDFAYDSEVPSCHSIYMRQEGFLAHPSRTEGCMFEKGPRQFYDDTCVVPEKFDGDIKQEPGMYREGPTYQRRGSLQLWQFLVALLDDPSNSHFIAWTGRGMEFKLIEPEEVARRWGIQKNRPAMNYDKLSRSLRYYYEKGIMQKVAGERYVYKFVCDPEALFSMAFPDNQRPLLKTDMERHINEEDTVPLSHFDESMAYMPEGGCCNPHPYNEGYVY
Outline: as §1

| Sequence | binding signal (FLI1) | binding signal (ELK1) | binding signal (GABPA) | binding signal (ERG) | binding signal (ELF1) | binding signal (EHF) | binding signal (SPI1) | binding signal (SPIB) | binding signal (ELK3) | binding signal (FEV) | binding signal (ETV5) | binding signal (SPIC) | binding signal (ELF4) | binding signal (ELK4) | binding signal (ETV2) | binding signal (ELF3) | binding signal (ETV1) |
| --- | --- | --- | --- | --- | --- | --- | --- | --- | --- | --- | --- | --- | --- | --- | --- | --- | --- |
| ACCAAC | 1.19 fold enrichment (6-mer frequency, TF over GST control) | 1.36 fold enrichment (6-mer frequency, TF over GST control) | 1.23 fold enrichment (6-mer frequency, TF over GST control) | 1.15 fold enrichment (6-mer frequency, TF over GST control) | 1.24 fold enrichment (6-mer frequency, TF over GST control) | 1.18 fold enrichment (6-mer frequency, TF over GST control) | 1.19 fold enrichment (6-mer frequency, TF over GST control) | 1.12 fold enrichment (6-mer frequency, TF over GST control) | 1.18 fold enrichment (6-mer frequency, TF over GST control) | 1.19 fold enrichment (6-mer frequency, TF over GST control) | 1.22 fold enrichment (6-mer frequency, TF over GST control) | 1.1 fold enrichment (6-mer frequency, TF over GST control) | 1.25 fold enrichment (6-mer frequency, TF over GST control) | 1.31 fold enrichment (6-mer frequency, TF over GST control) | 1.25 fold enrichment (6-mer frequency, TF over GST control) | 1.2 fold enrichment (6-mer frequency, TF over GST control) | 1.16 fold enrichment (6-mer frequency, TF over GST control) |
| AGCAGC | 1.08 fold enrichment (6-mer frequency, TF over GST control) | 1.06 fold enrichment (6-mer frequency, TF over GST control) | 1.11 fold enrichment (6-mer frequency, TF over GST control) | 1.11 fold enrichment (6-mer frequency, TF over GST control) | 1.19 fold enrichment (6-mer frequency, TF over GST control) | 1.1 fold enrichment (6-mer frequency, TF over GST control) | 1.05 fold enrichment (6-mer frequency, TF over GST control) | 1.11 fold enrichment (6-mer frequency, TF over GST control) | 1.16 fold enrichment (6-mer frequency, TF over GST control) | 1.12 fold enrichment (6-mer frequency, TF over GST control) | 1.18 fold enrichment (6-mer frequency, TF over GST control) | 1.11 fold enrichment (6-mer frequency, TF over GST control) | 1.14 fold enrichment (6-mer frequency, TF over GST control) | 1.05 fold enrichment (6-mer frequency, TF over GST control) | 1.07 fold enrichment (6-mer frequency, TF over GST control) | 1.08 fold enrichment (6-mer frequency, TF over GST control) | 1.17 fold enrichment (6-mer frequency, TF over GST control) |
